Source: the supplement of paper PMC6555819

Assays:
Experiment in all cases: PBM binding z-score (relative to random genomic background probes); higher = stronger binding; sequences stand for … in GC…GCGATTGACAGCGTAGAATGAAGG
[1] = system: FXR:RXRa (NR concentration 270 nM, RXRa partner concentration 90 nM)
Method in brief: (§1)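 Probes were double-stranded and carried 34-nt variable regions with direct-repeat seeds, single-nucleotide variants, half-site ablations and random human genomic background sequences, printed on custom Agilent 4×180K protein-binding microarrays. Arrays were incubated 1 h with ligand-free nuclear receptor dimers in PBS pH 7.4, 2% milk, 0.02% Triton X-100, 1 mM DTT, 0.2 mg/mL BSA and 0.4 mg/ml salmon testes DNA. Antibodies against each partner (one per run) detected binding, and scanned fluorescence was regression-normalized. Binding z-scores use the random background probes as reference.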

[2] = system: LXRa:RXRa (NR concentration 270 nM, RXRa partner concentration 90 nM)
Method in brief: as §1

[3] = system: LXRa homodimer (NR concentration 270 nM)
Method in brief: as §1

[4] = system: LXRb:RXRa (NR concentration 270 nM, RXRa partner concentration 90 nM)
Method in brief: as §1

[5] = system: LXRb homodimer (NR concentration 270 nM)
Method in brief: as §1

[6] = system: PPARa:RXRa (NR concentration 270 nM, RXRa partner concentration 90 nM)
Method in brief: as §1

[7] = system: PPARg:RXRa (NR concentration 180 nM, RXRa partner concentration 90 nM)
Method in brief: as §1

[8] = system: PPARg:RXRa 270nM:90nM, anti-RXR (NR concentration 270 nM, RXRa partner concentration 90 nM)
Method in brief: as §1

[9] = system: PPARg:RXRa 30nM:10nM, anti-RXR (NR concentration 30 nM, RXRa partner concentration 10 nM)
Method in brief: as §1

[10] = system: PPARg:RXRa 90nM:30nM, anti-RXR (NR concentration 90 nM, RXRa partner concentration 30 nM)
Method in brief: as §1

[11] = system: PPARg:RXRa DBDmut IVT, anti-RXR (DBD mutation: RXRa K156A/R161A, NR concentration 270 nM, RXRa partner concentration 90 nM)
Method in brief: as §1

[12] = system: PPARg:RXRa IVT, anti-PPARg (NR concentration 270 nM, RXRa partner concentration 90 nM)
Method in brief: as §1

[13] = system: PPARg DBDmut:RXRa IVT, anti-PPARg (DBD mutation: PPARg1 K132A/R137A, NR concentration 270 nM, RXRa partner concentration 90 nM)
Method in brief: as §1

[14] = system: PPARg DBDmut IVT, anti-PPARg (DBD mutation: PPARg1 K132A/R137A, NR concentration 270 nM)
Method in brief: as §1

[15] = system: PPARg homodimer (NR concentration 180 nM)
Method in brief: as §1

[16] = system: PXR:RXRa (NR concentration 270 nM, RXRa partner concentration 90 nM)
Method in brief: as §1

[17] = system: PXR homodimer (NR concentration 270 nM)
Method in brief: as §1

[18] = system: RARa:RXR (NR concentration 270 nM, RXRa partner concentration 90 nM)
Method in brief: as §1

[19] = system: RARa homodimer (NR concentration 270 nM)
Method in brief: as §1

[20] = system: RARb:RXRa (NR concentration 270 nM, RXRa partner concentration 90 nM)
Method in brief: as §1

Row | Sequence | PBM binding z-score [1] | PBM binding z-score [2] | PBM binding z-score [3] | PBM binding z-score [4] | PBM binding z-score [5] | PBM binding z-score [6] | PBM binding z-score [7] | PBM binding z-score [8] | PBM binding z-score [9] | PBM binding z-score [10] | PBM binding z-score [11] | PBM binding z-score [12] | PBM binding z-score [13] | PBM binding z-score [14] | PBM binding z-score [15] | PBM binding z-score [16] | PBM binding z-score [17] | PBM binding z-score [18] | PBM binding z-score [19] | PBM binding z-score [20]
1 | ATCTCTAGGTAAGGATAGTTCAGTGAATGCAAAT | 0.343 | 0.874 | 0.613 | 0.271 | 0.693 | 0.427 | 0.279 | 0.182 | 0.215 | 0.134 | 1.23 | 1.1 | 0.846 | 0.942 | 0.983 | 0.619 | 0.997 | 0.17 | 1.04 | 0.741
2 | CGTGCAAGGTCAAAGGTCAGTGAAGAGATGACGG | 8.16 | 6.9 | 3.14 | 6.7 | 1.86 | 7.4 | 10.9 | 9.02 | 7.56 | 9.38 | 4.05 | 5.94 | 1.68 | 0.658 | 4.64 | 7.09 | 1.48 | 8.94 | 1.9 | 5.91
3 | AGTCAAAGTTCAGGACGAGGTAACTTAAAGCACG | 4.45 | 3.83 | 1.38 | 2.1 | 0.364 | 3.59 | 4.72 | 4.85 | 2.02 | 3.7 | -0.0506 | 2.05 | 0.457 | 0.0759 | 1.75 | 3.24 | 1.4 | 2.84 | 1.02 | 4.25
4 | ATACCAAGGTGATCGTGAGGTCGTTTATACTAAC | 1.68 | 1.66 | 1.35 | 1.74 | 0.0373 | 1.69 | 0.492 | 0.454 | -0.0827 | 0.159 | 0.676 | 1.12 | 0.496 | 0.607 | 0.889 | 3.27 | 2.05 | 2.19 | 0.982 | 1.51
5 | CGTCCAAGGTCAACGGTCAGTGAAGAGATGACGG | 7.38 | 5.09 | 1.45 | 4.23 | 0.938 | 6.03 | 6.01 | 5.78 | 2.86 | 4.85 | 3.45 | 4.39 | 0.975 | 0.233 | 2.65 | 4.02 | 0.701 | 4.66 | 0.466 | 5.55
6 | TCGAGTAGGTTACCAATGGGGGATTCAGCTTTCT | 0.454 | 1 | -0.159 | 2.46 | 5.29 | 1.74 | 0.645 | 2.31 | 1.35 | 2.08 | 3.04 | 3.87 | 3.52 | 5.09 | 0.376 | 1.15 | -0.444 | 1.17 | -0.393 | 1.06
7 | TCGTATAGGTAAATGCTAGGTGAAAGTCCGATCT | 0.843 | 0.876 | 0.236 | 0.653 | 0.0986 | 0.931 | 0.156 | 1.84 | 3.04 | 2.54 | 2.09 | 1.21 | 0.00787 | 0.782 | 0.833 | 0.373 | -0.198 | 0.889 | 0.867 | 0.432
8 | GCATATAGGTATTACAAGGTGAAAGTCCGATTGT | 0.758 | 0.25 | 0.246 | 0.0719 | -0.375 | 1.38 | 0.78 | 0.981 | 0.434 | 0.722 | 1.46 | 1.46 | 0.48 | 1.21 | 0.307 | 0.0796 | 0.205 | 1.69 | 0.465 | 0.417
9 | ACTAGCAGGCCAAGGGCCACTCAAGATTAGTCCG | -0.56 | -0.559 | -0.856 | -1 | -1.27 | 0.699 | 2.13 | 3.13 | 1.28 | 2.51 | 0.244 | 0.822 | -0.352 | -1.82 | -0.633 | -0.879 | -0.75 | -0.678 | -0.685 | 0.884
10 | ATATGTAGGTAATCGGGTCATTCAGTTTGCGCAT | 1.83 | 1.79 | 0.62 | 2.26 | 0.648 | 4.67 | 6.27 | 5.56 | 3.33 | 4.77 | 7.17 | 7.38 | 2.95 | 2.04 | 1.76 | 2.84 | 6.06 | 2.79 | 1.35 | 1.6
11 | CCTTACGGGTCACTGCCAGGTTATAGCATTTGGA | 5.22 | 3.93 | 0.268 | 3.17 | 0.0184 | 4.86 | 4.05 | 4.26 | 1.23 | 2.88 | 3.11 | 3.87 | 0.0612 | -0.48 | 2.07 | 3.53 | 0.376 | 3.87 | 0.61 | 3.8
12 | TAGCCTAGGTCATGGGCCCGTATACCACGCGAAC | 4.69 | 3.5 | 0.466 | 2.77 | -0.0336 | 4 | 3.44 | 3.32 | 0.723 | 2.09 | 1.21 | 3.21 | -0.0541 | -0.484 | 1.07 | 1.92 | -0.637 | 2.86 | 0.106 | 3.81
13 | AATACAGGCTCACTAGGCCAGAGTAGGTACGAAT | -0.561 | -0.71 | -0.282 | -0.839 | -0.695 | -0.441 | 0.692 | 0.176 | 0.027 | -0.114 | 0.83 | 1.96 | 0.786 | 0.55 | -0.108 | -0.759 | -0.466 | -0.759 | -0.709 | -0.981
14 | GCGACTGGGGCAAAGCAGGTTACGATAAGGTTGG | 0.296 | -0.117 | -0.718 | 0.363 | -0.982 | 1.47 | 1.32 | 1.43 | -0.188 | 0.405 | 4.13 | 3.73 | -0.523 | -0.59 | 0.215 | 0.285 | -0.433 | 0.352 | -0.129 | 0.879
